A selection: hits, their analogues and other compounds. The true share with any hit is near 19%.
HT1080NT lethal – qHTS for induction of synthetic lethality in tumor cells producing 2HG: qHTS for the HT-1080-NT fibrosarcoma cell line; HT-1080-NT fibrosarcoma viability, CellTiter-Glo ATP luminescence, 48 h; Potency, µM (series often up to 46.1 µM), for inactives: at the highest dose activity, negative = less viability, actives largely listed as cytotoxic; 360,000 compounds, 1.6% hits; AID 686970, 2013;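 note: NT is the 2HG producing partner of a matched IDH1 knockdown line; potency is the fitted concentration of half-maximal effect; 0% = DMSO-treated cells and -100% = media-only wells without cells; nearly all actives have a fitted effect of over 55% in size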
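Luminescent CellTiter-Glo readout after 48 hours of compound exposure at 37 degrees C defined viability of HT-1080-NT cells. Activity was normalized to DMSO wells and cell-free media wells; concentration-response curves were fitted and assigned curve classes.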
DT40 TDP1 CPT – qHTS for Inhibitors of human tyrosyl-DNA phosphodiesterase 1 (TDP1): qHTS in cells in presence of CPT; chicken DT40 Tdp1-/-;hTDP1 cells + 20 nM CPT, ATP luminescence, 48 h; 420,000 compounds, 12% hits; Potency, µM (series often up to 46.2 µM), for inactives: at the top dose activity change, negative = growth inhibition, actives largely listed as inhibitors; AID 686979, 2013; note: potency is the fitted concentration of half-maximal effect; nearly all actives have a fitted effect of over 55% in size
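Cell growth measured by CellTiter-Glo luminescence after a minimum 48 h, 37 C compound exposure with 20 nM CPT in Tdp1-knockout DT40 cells stably expressing hTDP1, seeded 400/well; qHTS titration format.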
HT1080 IDH1KD tx – qHTS for induction of synthetic lethality in tumor cells producing 2HG: qHTS for the HT-1080-IDH1KD cell line. HT-1080 IDH1 knockdown viability, ATP luminescence, 48 h. Potency, µM (series often up to 46.1 µM), for the others: top-dose activity, negative = toxicity, hits mostly cytotoxic. 360,000 compounds, 2% hits;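 note: potency is the fitted concentration of half-maximal effect; 0% = DMSO wells and -100% = cell-free medium wells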
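Assay cells: HT-1080 with IDH1 knockdown, 750 per well, RPMI/5% FBS. Exposure: 48 h at 37 °C following 2 h pre-incubation. Read: CellTiter-Glo luminescence; fitted concentration-response, curve class assigned.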
IL-1B inflam inh – qHTS for Inhibitors of Inflammasome Signaling: IL-1-beta AlphaLISA Primary Screen. THP-1 LPS/ATP IL-1B secretion, AlphaLISA, 16 h; hits give low values. activity change, % at 57.5 µM. 360,000 compounds, 4.7% hits; in the data active = activity change below about -50%; inconclusive = mostly about -30% to -49%
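Secreted IL-1B measured by AlphaLISA bead assay after 16 h compound exposure of THP-1 cells; compounds (final up to 57.5 uM) added 1 h before LPS (250 ng/mL) and ATP (1.25 mM) stimulation; lower signal means less secretion.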
ELG1 DNA repair – qHTS screen for small molecules that inhibit ELG1-dependent DNA repair in human embryonic kidney (HEK293T) cells expressing luciferase-tagged ELG1; Potency, µM (doses to about 46.1 µM), for the others: top-dose activity change, negative = inhibition, actives largely listed as inhibitors; HEK293T ELG1-luciferase reporter, luminescence, 16 h; DNA damage induced by 5-fluorouridine; AID 504467, 2011; 330,000 compounds, 2.3% hits; note: potency is the fitted concentration of half-maximal effect; nearly all actives have a fitted effect of over 55% in size
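Luminescence from the luciferase reporter, measured 30 min after ONE-Glo reagent at room temperature, was the read-out. Beforehand, 2,000 cells per well were exposed for 16 hr at 37 °C to 5-fluorouridine together with compound or vehicle.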
TDP1 cell noCPT – qHTS for Inhibitors of human tyrosyl-DNA phosphodiesterase 1 (TDP1): qHTS in cells in absence of CPT; DT40 Tdp1-/- hTDP1 cells, no CPT, ATP luminescence, 48 h; AID 686978, 2013; Potency, µM (titrated, usually from 46.2 µM), inactives show at the top dose activity change, negative = growth inhibition, hits mostly inhibitors; 420,000 compounds, 15% hits; note: potency is the fitted concentration of half-maximal effect; nearly all actives have a fitted effect of over 55% in size
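Readout: luminescence from CellTiter-Glo after 30 min in the dark at RT. Cells: DT40 Tdp1-/- with stable hTDP1, 400/well. Exposure: compounds alone, ≥48 hr, 37 °C.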
The depositor's hits bear a star; [ ] = another dose, or the depositor's remark. Unless noted, calls come from the whole dose curve; as a rule, active = well fitted curve in the direction sought with a large enough effect; inconclusive = small, poorly fitted or top-dose-only effect, or another doubt; inactive = no such curve, though single readings can be large; an effect the other way counts as inactive or inconclusive. Unless noted, % is set by controls: 0 for no effect and ±100 for the full control effect.

How did CCOc1ccc(CNC(=O)C2CCN(C3=NS(=O)(=O)C(c4ccc(C)cc4)=C3CC)CC2)cc1 do in these assays?
DT40 TDP1 CPT: 18µM*; TDP1 cell noCPT: inconclusive

What do the screens show for `Cc1sc2nc(C3CC3)nc(N3CCN(C(=O)c4ccc(Cl)cc4)CC3)c2c1C`?
HT1080NT lethal: -17%; DT40 TDP1 CPT: inconclusive; HT1080 IDH1KD tx: -24%; IL-1B inflam inh: -6; ELG1 DNA repair: 23µM*; TDP1 cell noCPT: 18µM*

How did Cc1ccc(C(=O)NC(=C(Cl)Cl)S(=O)(=O)c2ccc(C)cc2)cc1 do in these assays?
HT1080NT lethal: inconclusive; DT40 TDP1 CPT: inconclusive; HT1080 IDH1KD tx: inconclusive; IL-1B inflam inh: -104*; ELG1 DNA repair: -9%; TDP1 cell noCPT: inconclusive

How did CCOC(=O)c1[nH]c(C)c(C(=O)NCc2ccc(Cl)cc2)c1C do in these assays?
HT1080NT lethal: inconclusive; DT40 TDP1 CPT: inconclusive; HT1080 IDH1KD tx: -25%; IL-1B inflam inh: 35; ELG1 DNA repair: -20%; TDP1 cell noCPT: -17%

How did Cc1cc(C)nc(NC(=O)c2cc(-c3ccc(C)s3)nc3ccccc23)c1 do in these assays?
HT1080NT lethal: -5%; DT40 TDP1 CPT: inconclusive; HT1080 IDH1KD tx: -1%; IL-1B inflam inh: -15; ELG1 DNA repair: inconclusive; TDP1 cell noCPT: 21µM*

How did COc1ccccc1C1(O)CCN(CC(=O)Nc2nc(-c3ccccc3)cs2)CC1 do in these assays?
HT1080NT lethal: -21%; DT40 TDP1 CPT: -18%; HT1080 IDH1KD tx: inconclusive; IL-1B inflam inh: -62*; ELG1 DNA repair: inconclusive; TDP1 cell noCPT: inconclusive

Results for CCC(=O)N1CCc2cc(CNS(=O)(=O)c3cc(OC)ccc3OC)ccc21 ?
DT40 TDP1 CPT: -1%; TDP1 cell noCPT: -1%

How did COc1ccccc1/C=N/NC(=O)Cn1cnc([N+](=O)[O-])n1 do in these assays?
HT1080NT lethal: -5%; DT40 TDP1 CPT: 2%; HT1080 IDH1KD tx: -4%; IL-1B inflam inh: 34; ELG1 DNA repair: 45%; TDP1 cell noCPT: 20%

What do the screens show for `N=c1n(CCO)c2ccccc2n1CCOc1ccc(F)cc1`?
DT40 TDP1 CPT: 21µM*; TDP1 cell noCPT: -82%

How did CCOC(=O)c1c(C)c(-c2ccccc2)n(CC(=O)Nc2cc(C)ccc2OC)c1C do in these assays?
DT40 TDP1 CPT: inconclusive; TDP1 cell noCPT: 18µM*

What do the screens show for `O=C(c1ccco1)N1CCN(C(=O)c2cn(-c3ccccc3)nc2-c2ccc(F)cc2)CC1`?
HT1080NT lethal: -13%; DT40 TDP1 CPT: inconclusive; HT1080 IDH1KD tx: -7%; IL-1B inflam inh: -24; ELG1 DNA repair: inconclusive; TDP1 cell noCPT: inconclusive

What do the screens show for `CCN(Cc1ccc2c(c1)OCCO2)C(=O)CSc1nc(C)nc2sc(C)c(C)c12`?
HT1080NT lethal: 4%[9.24 µM]; DT40 TDP1 CPT: inconclusive; HT1080 IDH1KD tx: -4%; IL-1B inflam inh: inconclusive; ELG1 DNA repair: 13µM*; TDP1 cell noCPT: inconclusive

How did CCC(=O)Nc1nnc(S(=O)(=O)N(CC)c2cc(C)cc(C)c2)s1 do in these assays?
HT1080NT lethal: -8%; DT40 TDP1 CPT: 3%; HT1080 IDH1KD tx: -10%; IL-1B inflam inh: -4; ELG1 DNA repair: -14%; TDP1 cell noCPT: -5%

How did O=C(c1ccc(F)cc1F)N1CCC(c2nc(-c3ccc(S(=O)(=O)N4CCCC4)cc3)no2)CC1 do in these assays?
DT40 TDP1 CPT: 4%; TDP1 cell noCPT: -25%

Results for O=C(Nc1ccccc1)N1CC=C(c2ccc(F)cc2)CC1 ?
HT1080NT lethal: -8%; DT40 TDP1 CPT: inconclusive; HT1080 IDH1KD tx: -6%; IL-1B inflam inh: 0; ELG1 DNA repair: inconclusive; TDP1 cell noCPT: 13µM*

How did COc1ccc(-c2nc3cc(C)ccc3cc2CN(C(=O)c2csc(C)n2)C2CC2)cc1OC do in these assays?
DT40 TDP1 CPT: 9%[9.04 µM]; TDP1 cell noCPT: -20%

How did O=C(O)Cc1c[nH]c2ccccc12 do in these assays?
HT1080NT lethal: -3%; DT40 TDP1 CPT: 4%; HT1080 IDH1KD tx: 1%; IL-1B inflam inh: -5; TDP1 cell noCPT: 4%

What do the screens show for `CC(C)CC1Nc2ncnc(N3CCN(c4ccccc4)CC3)c2N(Cc2ccc(Br)cc2)C1=O` (stereo not drawn)?
HT1080NT lethal: -8%; DT40 TDP1 CPT: 16µM*; HT1080 IDH1KD tx: -5%; IL-1B inflam inh: -14; ELG1 DNA repair: -2%; TDP1 cell noCPT: 18µM*

Results for C#CCOCC1CNC(=S)O1 (stereo not drawn) ?
HT1080NT lethal: 4%; DT40 TDP1 CPT: 10%; HT1080 IDH1KD tx: 8%; IL-1B inflam inh: 3; TDP1 cell noCPT: -13%

How did CCc1ccc(CNC(=O)c2ccc(OC3CCN(C(C)=O)CC3)c(OC)c2)nc1 do in these assays?
HT1080NT lethal: -8%; DT40 TDP1 CPT: -6%; HT1080 IDH1KD tx: 3%; IL-1B inflam inh: 6; ELG1 DNA repair: -17%; TDP1 cell noCPT: 0%

How did CCCC(=O)NC1CCc2cc(OC)c(OC)c(OC)c2-c2ccc(OC)c(=O)cc21 (stereo not drawn) do in these assays?
HT1080NT lethal: inconclusive; DT40 TDP1 CPT: 0.016µM*; HT1080 IDH1KD tx: inconclusive; IL-1B inflam inh: 62; TDP1 cell noCPT: 0.016µM*

How did COc1cc(C(O)c2nc(-c3cccc(C#N)c3)cs2)ccc1F (stereo not drawn) do in these assays?
HT1080NT lethal: -25%; DT40 TDP1 CPT: inconclusive; HT1080 IDH1KD tx: 5%; IL-1B inflam inh: -12; TDP1 cell noCPT: inconclusive

What do the screens show for `C/C(=N\NC(=O)c1cccnc1)c1ccc(C)c([N+](=O)[O-])c1`?
HT1080NT lethal: -8%; DT40 TDP1 CPT: -5%; HT1080 IDH1KD tx: -7%; IL-1B inflam inh: -8; ELG1 DNA repair: 0%; TDP1 cell noCPT: -5%

What do the screens show for `CCOC(=O)C1(Cc2ccc(OC)cc2)CCN(C(=O)C2=CCCC2)CC1`?
HT1080NT lethal: 3%; DT40 TDP1 CPT: inconclusive; HT1080 IDH1KD tx: -15%; IL-1B inflam inh: 40; ELG1 DNA repair: 9%; TDP1 cell noCPT: 18µM*

Results for O=C1CC(=C(c2ccccc2)c2ccccc2)C(=O)N1CCCCN1CCN(c2ccccc2)CC1 ?
HT1080NT lethal: 18µM*; DT40 TDP1 CPT: 15µM*; HT1080 IDH1KD tx: 16µM*; IL-1B inflam inh: inconclusive; ELG1 DNA repair: inconclusive; TDP1 cell noCPT: 9.2µM*

What do the screens show for `Cc1ccc(Nc2nc(Nc3ccc(C)cc3)nc(SC3=NCCS3)n2)cc1`?
HT1080NT lethal: 10µM*; DT40 TDP1 CPT: inconclusive; HT1080 IDH1KD tx: inconclusive; IL-1B inflam inh: -7; ELG1 DNA repair: inconclusive; TDP1 cell noCPT: 18µM*

Results for CN(C(=O)COC(=O)c1cccc(S(=O)(=O)N(C)c2ccccc2)c1)C1CCCCC1 ?
HT1080NT lethal: -1%[9.24 µM]; DT40 TDP1 CPT: -29%; HT1080 IDH1KD tx: -12%; IL-1B inflam inh: 0; ELG1 DNA repair: inconclusive; TDP1 cell noCPT: -12%

Screens from PubChem.
